Drawing on PubChem BioAssay (Tox21), this text covers Potency and outcome for eight compounds.

A short description of experiment [1]: qHTS assay to identify small molecule antagonists of the peroxisome proliferator-activated receptor delta (PPARd) signaling pathway - cell viability counter screen (AID 743213). Further: nearly all actives have a fitted effect of over 50% in size. Further: potency means the concentration at half of the fitted maximal effect. An outline of the steps: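 Agonist-stimulated (L165041, 300 nM final) HEK293H PPARd UAS-bla cells are exposed to compounds for 17 h at 37 C, and ATP-based luminescence (CellTiter-Glo) from the same wells reports cytotoxicity.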

A short description of experiment [2]: qHTS assay to identify small molecule antagonists of the farnesoid-X-receptor (FXR) signaling pathway - cell viability counter screen (AID 743221; active means well fitted cell-killing curve with a large enough effect in the repeat runs, not every such curve was filed as active; further: nearly all actives have a fitted effect of over 50% in size; further: potency means the concentration at half of the fitted maximal effect). An outline of the steps:
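GeneBLAzer FXR-UAS-bla HEK 293T cells, compound plus chenodeoxycholic acid (50 uM final), 16 h at 37 C. CellTiter-Glo added to the same wells after the beta-lactamase read; luminescence read after 30 min at room temperature as viability.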
(In general: Quantitative high-throughput screening tests each substance at several concentrations.)

Experiment [3] is described as follows: qHTS assay to identify small molecule agonists of the vitamin D receptor (VDR) signaling pathway - cell viability counter screen (AID 743224). Further: series mostly up to about 63 µM; nearly all actives have a fitted effect of over 50% in size. An outline of the steps: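 Plated VDR-bla cells (4 h, 37C) received compound, incubated 16 h, then LiveBLAzer substrate 2 h RT; CellTiter-Glo added afterwards, luminescence read at 30 min.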
A short description of experiment [4]: qHTS assay to identify small molecule antagonists of the vitamin D receptor (VDR) signaling pathway - cell viability counter screen (AID 743225). Further: nearly all actives have a fitted effect of over 50% in size. Further: potency means the concentration at half of the fitted maximal effect. In a few lines: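 VDR-UAS-bla HEK 293T cells were plated and incubated 4 h at 37C, then dosed with compound plus 3 nM (final) 1-alpha,25-dihydroxyvitamin D3 for 16 h. After the 2 h beta-lactamase read, viability in the same wells was read as CellTiter-Glo luminescence after 30 min at room temperature.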

The nature of experiment [5]: qHTS assay to identify small molecule agonists of the NFkB signaling pathway - cell viability counter screen (AID 1159515; calls by dose curve; further: nearly all actives have a fitted effect of over 55% in size; further: potency means the concentration at half of the fitted maximal effect). An outline of the steps:
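Using the same wells as the NFkB reporter read, ME-180 NFkB-bla cells given compounds for 5 hr were assessed for viability via CellTiter-Glo, with luminescence taken after a 30 min room-temperature incubation.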

Experiment [6] can be described thus: qHTS assay to identify small molecule agonists of the endoplasmic reticulum stress response signaling pathway (AID 1159516; active means well fitted activation curve with a large enough effect in the signal ratio in the repeat runs, not every such curve was filed as active; the % refers to the signal ratio). An outline of the steps:
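An ESRE-bla HeLa cell assay: compounds were pin-transferred from DMSO onto overnight-plated cells and left 5 hr at 37 C. Substrate was then loaded for 2 hr at room temperature before reading fluorescence at 460 nm and 530 nm.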

Experiment [7] can be described thus: qHTS assay to identify small molecule agonists of the endoplasmic reticulum stress response signaling pathway - cell viability counter screen (AID 1159517; calls by dose curve; further: nearly all actives have a fitted effect of over 50% in size; further: potency means the concentration at half of the fitted maximal effect). An outline of the steps: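 Luminescence readout: CellTiter-Glo, 30 min RT, same wells as the ESRE-bla reporter read. HeLa ESRE-bla, 1,500 cells/well, o/n 37 C; cpd 5 hr 37 C/5% CO2.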
The nature of experiment [8]: qHTS assay to identify small molecule antagonists of the retinoid-related orphan receptor gamma (ROR-gamma) signaling pathway - cell viability counter screen (AID 1159520). Further: nearly all actives have a fitted effect of over 50% in size. Further: potency means the concentration at half of the fitted maximal effect. An outline of the steps: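 Tet-on ROR gamma CHO cells (1,000/well) were plated 4 hr, given compounds in DMSO for 2 hr at 37 C, then induced with 1 uM final doxycycline for 16 hr. Viability was read as ATP by CellTiter-Glo luminescence after 30 min.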

Experiment [9] concerns the target Nuclear receptor ROR-gamma (Homo sapiens) (UniProt P51449). Briefly: qHTS assay to identify small molecule antagonists of the retinoid-related orphan receptor gamma (ROR-gamma) signaling pathway (AID 1159521; further: nearly all actives have a fitted effect of over 50% in size; further: potency means the concentration at half of the fitted maximal effect). In a few lines: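 Tet-on ROR-gamma CHO cells with ROR response element-luciferase reporter; compounds added 2 hr before 1 uM doxycycline induction, then 16 hr at 37 C. Antagonism scored as decreased ONE-Glo luminescence.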

Experiment [10] in a line: qHTS assay to identify small molecule agonists of the AP-1 signaling pathway (AID 1159526; calls by dose curve).
Experiment [11] has as its target Retinoic acid receptor RXR-alpha (Homo sapiens) (UniProt P19793). Briefly: qHTS assay to identify small molecule agonists of the RXR signaling pathway (AID 1159527; calls by dose curve; further: nearly all actives have a fitted effect of over 35% in size). In a few lines:
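GeneBLAzer RXR-alpha-UAS-bla HEK 293T cells in 2% charcoal-stripped FBS medium were exposed to compounds for 16 hr at 37 C in agonist mode. Beta-lactamase reporter read as 460/530 nm FRET ratio after 2 hr substrate loading.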

Experiment [12] can be described thus: qHTS assay to identify small molecule agonists of the RXR signaling pathway - cell viability counter screen (AID 1159529). Further: nearly all actives have a fitted effect of over 50% in size. Further: potency means the concentration at half of the fitted maximal effect. In a few lines:
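RXR-alpha-UAS-bla HEK 293T cells in medium with 2% charcoal-stripped FBS were pre-incubated 5 hr, then compound-treated 16 hr at 37 C. Viability was read by CellTiter-Glo luminescence in the same wells as the beta-lactamase assay, with tetraoctyl ammonium bromide as positive control.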

A short description of experiment [13]: qHTS assay to identify small molecule antagonists of the retinoid acid receptor (RAR) signaling pathway - cell viability counter screen (AID 1159551). Further: nearly all actives have a fitted effect of over 35% in size. Further: potency means the concentration at half of the fitted maximal effect. An outline of the steps:
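Retinol-stimulated (1 uM final) C3RL4 cells, compound 6 h, 37 C; readout CellTiter-Glo luminescence (ATP) after 30 min RT incubation.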

The target in experiment [14] is Vitamin D3 receptor (Homo sapiens) (UniProt P11473). Briefly: qHTS assay to identify small molecule antagonists of the vitamin D receptor (VDR) signaling pathway (AID 743223; active means well fitted inhibition curve with a large enough effect in the signal ratio in the repeat runs, not every such curve was filed as active; the % refers to the signal ratio; further: potency means the concentration at half of the fitted maximal effect). An outline of the steps: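 VDR-bla cells were treated with compound plus 3 nM final 1alpha,25-dihydroxyvitamin D3 for 16 h at 37C. Beta-lactamase reporter read by B/G FRET substrate fluorescence after 2 h at room temperature. qHTS format.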
Vitamin D3 receptor (Homo sapiens), sequence (P11473 whole entry, looked up): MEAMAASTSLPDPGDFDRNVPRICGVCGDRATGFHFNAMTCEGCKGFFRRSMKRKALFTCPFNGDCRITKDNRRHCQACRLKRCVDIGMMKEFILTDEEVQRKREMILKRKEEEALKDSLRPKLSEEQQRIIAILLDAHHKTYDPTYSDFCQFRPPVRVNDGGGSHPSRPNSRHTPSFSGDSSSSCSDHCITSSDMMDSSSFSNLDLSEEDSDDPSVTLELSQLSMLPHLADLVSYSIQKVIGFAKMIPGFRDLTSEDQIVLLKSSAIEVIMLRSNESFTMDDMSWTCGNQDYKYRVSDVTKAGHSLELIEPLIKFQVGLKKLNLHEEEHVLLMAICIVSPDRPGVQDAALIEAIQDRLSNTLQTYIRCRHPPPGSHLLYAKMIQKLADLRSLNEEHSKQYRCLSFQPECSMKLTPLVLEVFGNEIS

The nature of experiment [15]: qHTS assay to identify small molecule agonists of the AP-1 signaling pathway - cell viability counter screen (AID 1159525; calls by dose curve; further: nearly all actives have a fitted effect of over 55% in size; further: potency means the concentration at half of the fitted maximal effect). In a few lines: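 ME-180 AP-1-bla, 2500 cells/well, Opti-MEM + 0.5% dialyzed FBS; overnight 37 °C; cpd 15-pt titration, 5 h 37 °C; CellTiter-Glo 30 min RT; luminescence read; normalised to TOAB and DMSO controls.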
Experiment [16] can be described thus: qHTS assay to identify small molecule agonists of the farnesoid-X-receptor (FXR) signaling pathway - cell viability counter screen (AID 743218). Further: nearly all actives have a fitted effect of over 45% in size. Further: potency means the concentration at half of the fitted maximal effect. An outline of the steps:
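Parallel cytotoxicity test: compound-treated (16 h, 37 C) HEK 293T FXR-bla reporter cells were lysed with CellTiter-Glo and luminescence recorded.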

The target in experiment [17] is Peroxisome proliferator-activated receptor delta (Homo sapiens) (UniProt Q03181). Briefly: qHTS assay to identify small molecule antagonists of the peroxisome proliferator-activated receptor delta (PPARd) signaling pathway (AID 743215; active means well fitted inhibition curve with a large enough effect in the signal ratio in the repeat runs, not every such curve was filed as active; the % refers to the signal ratio; further: series mostly up to about 62 µM). An outline of the steps:
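HEK293H UAS-bla, PPARd; agonist L165041 300 nM final with cpd in DMSO; 37 C 17 h; FRET substrate, RT 2 h; fluorescence intensity.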

Experiment [18] in a line: qHTS assay to identify small molecule antagonists of the retinoic acid receptor (RAR) signaling pathway (AID 1159552; further: nearly all actives have a fitted effect of over 50% in size; further: potency means the concentration at half of the fitted maximal effect). An outline of the steps: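 Retinol signaling pathway inhibitors screened in C3RL4 RARE-luciferase reporter cells seeded overnight at 37 C, then compounds added with 1 uM (final) retinol as pathway substrate. After 6 hr at 37 C, luciferase luminescence read after 30 min at room temperature.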

Molecules are shown by their SMILES. Several values for one entry are separate records, joined by “and”; a condition that tells them apart may be missing. Equal values may be shown once. Records with an inconclusive call do not appear. Some structures have more than one record in an assay (separate samples or runs), and their calls can disagree. Activity calls are given as the source filed them. Unless noted, the call rests on the fitted dose curve; in most records, active means well fitted curve in the direction sought with a large enough effect in the repeat runs; inconclusive means weak or mixed curves; inactive means no such curve, though single readings can be large; an effect the other way counts as inactive or inconclusive.

Retinoic acid receptor RXR-alpha (Homo sapiens), sequence (P19793 whole entry, looked up): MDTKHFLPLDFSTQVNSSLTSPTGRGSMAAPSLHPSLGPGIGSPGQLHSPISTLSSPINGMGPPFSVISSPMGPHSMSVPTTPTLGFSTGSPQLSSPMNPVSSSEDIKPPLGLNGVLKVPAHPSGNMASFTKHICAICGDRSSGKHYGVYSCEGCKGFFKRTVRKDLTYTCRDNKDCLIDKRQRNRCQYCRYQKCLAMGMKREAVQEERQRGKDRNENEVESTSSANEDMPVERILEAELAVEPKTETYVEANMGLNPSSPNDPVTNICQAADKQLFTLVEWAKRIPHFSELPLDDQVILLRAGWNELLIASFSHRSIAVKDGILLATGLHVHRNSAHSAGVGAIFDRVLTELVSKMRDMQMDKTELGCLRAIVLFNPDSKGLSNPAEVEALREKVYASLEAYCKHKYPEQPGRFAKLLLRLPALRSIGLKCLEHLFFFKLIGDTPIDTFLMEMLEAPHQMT
Peroxisome proliferator-activated receptor delta (Homo sapiens), sequence (Q03181 whole entry, looked up): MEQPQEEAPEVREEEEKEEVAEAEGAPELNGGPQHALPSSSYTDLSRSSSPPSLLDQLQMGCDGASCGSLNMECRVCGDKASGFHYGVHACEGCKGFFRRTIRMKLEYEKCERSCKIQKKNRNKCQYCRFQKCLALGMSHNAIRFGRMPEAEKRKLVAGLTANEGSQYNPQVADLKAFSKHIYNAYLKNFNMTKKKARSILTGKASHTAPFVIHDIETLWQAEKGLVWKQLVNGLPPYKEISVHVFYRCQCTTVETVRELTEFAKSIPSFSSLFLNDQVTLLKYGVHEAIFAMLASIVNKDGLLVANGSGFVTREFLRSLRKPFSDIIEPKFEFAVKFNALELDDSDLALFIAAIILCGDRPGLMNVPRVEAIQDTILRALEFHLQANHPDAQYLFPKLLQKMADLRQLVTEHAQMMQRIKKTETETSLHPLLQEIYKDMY

`O=c1nc(O)n(Cl)c(=O)n1Cl`: the Potency result in experiment [1], in [2], in [3], in [4], in [5] and in experiment [7] was “inactive” each time. Moreover, the Potency entry in experiment [8], in [9], in experiment [10], in experiment [11], in [12] and in experiment [13] was “inactive” in each case. Besides, the outcome in experiment [6] was inactive.

`CCCC[N+]1(C)CCCC1`: the Potency result in [1], in experiment [2], in [3], in [4], in experiment [5] and in [7] was “inactive” in each case. Besides, the Potency entry in experiment [8], in experiment [9], in [10], in experiment [11], in [12] and in experiment [13] was “inactive” throughout. In addition, in [6], the result was inactive.

Take `CCCCn1cc[n+](C)c1`: the Potency entry in experiment [1], in experiment [2], in experiment [3], in [4], in [5] and in [7] was “inactive” in each case. Also, the Potency result in experiment [8], in experiment [10], in experiment [11], in experiment [12] and in [13] was “inactive” in each case. For the same compound, the compound was called inactive in experiment [6].

On to `N#CS`, for which the Potency entry in [1], in experiment [2], in [14], in [3], in experiment [4] and in experiment [5] was “inactive” throughout. Besides, the Potency result in [7], in experiment [8], in experiment [15], in experiment [10], in experiment [11] and in [12] was “inactive” throughout. Also, the Potency entry in experiment [13] was “inactive”. Besides, in experiment [6], the compound was classed as inactive.

Take `Oc1cccc2cccnc12`: the Potency is 521 nM (active) and 155 nM (active) in experiment [1]; 776 nM [cytotoxic] (active) and inactive in experiment [2]; “inactive and 8.71 µM (active)” in experiment [4]; “inactive and 977 nM (active)” in experiment [5]; 780 nM (active) and 155 nM (active) in experiment [7]; 3.44 µM (active) and inactive in [8]. Moreover, the Potency in experiment [9] is 774 nM (active) and 864 nM (active) and inactive; in experiment [12], 780 nM (active) and 692 nM (active) and inactive; in experiment [13] it was “inactive and 7.7 µM (active)”. Besides, the Potency entry in experiment [14], in experiment [10] and in [11] was “inactive” each time. Moreover, the outcome in [6] was inactive.

On to `O=C(O)c1ccccc1O`, for which the Potency result in [1], in [2], in experiment [3], in [4], in [5] and in [7] was “inactive” throughout. In addition, the Potency entry in experiment [8], in [15], in experiment [10], in [11], in experiment [12] and in experiment [13] was “inactive” each time. Also, the call in [6] was inactive.

For `CN(C)[C@@H]1C(=O)C(C(N)=O)=C(O)[C@@]2(O)C(=O)C3=C(O)c4c(O)cccc4[C@@](C)(O)[C@H]3[C@H](O)[C@@H]12`, the Potency entry in experiment [1], in [16], in experiment [2], in experiment [3], in experiment [4] and in [5] was “inactive” throughout. In addition, the Potency result in experiment [7], in [8], in experiment [15], in experiment [10], in experiment [11] and in experiment [12] was “inactive” in each case. Moreover, the Potency entry in [13] is “inactive”. Further, the compound was called inactive in experiment [6].

With `CCCCCCCCCCCCCCCCn1cc[n+](C)c1`, the compound was called inactive in experiment [17] and in experiment [6]. Moreover, the Potency entry in experiment [16] was “inactive and 44 µM (active) and 21.9 µM (active)”; in experiment [14], 15.5 µM (active); in experiment [5], 44.6 µM (active) and inactive and 24.6 µM (active); in experiment [8], “inactive and 61.7 µM (active) and 30.7 µM (active)”; in [15] it was “inactive and 21.9 µM (active)”; in [13] it was “inactive and 61.7 µM (active) and 43.4 µM (active)”. Moreover, in [18], the Potency result was “inactive and 27.6 µM (active) and 13.7 µM (active)”. The Potency entry in [10] and in experiment [11] was “inactive” throughout.
